Data published in ChEMBL document CHEMBL3988442, “University of Dundee, Small-Polar-MMV Screening Library” (2021).
For some of these results: Measured potencies and affinities stand elsewhere.

Columns and labels:
Design in all cases: scale not given: direction of the effect not stated beside the values
[1] = biological target: Protein translocase subunit SecA (Escherichia coli (strain K12)) (UniProt P10408); assay: Assay to Identify E. coli SecA ATPase Inhibitors; type: functional; details: 30 µM
[2] = biological target: T1, Ubiquitin-activating enzyme e1, putative (Leishmania donovani (strain BPK282A1)) (UniProt E9BSI1); assay: Leishmania donovani Ubiquitin Activating Enzyme (LdE1); type: functional; details: 30 µM
T1 sequence (whole entry): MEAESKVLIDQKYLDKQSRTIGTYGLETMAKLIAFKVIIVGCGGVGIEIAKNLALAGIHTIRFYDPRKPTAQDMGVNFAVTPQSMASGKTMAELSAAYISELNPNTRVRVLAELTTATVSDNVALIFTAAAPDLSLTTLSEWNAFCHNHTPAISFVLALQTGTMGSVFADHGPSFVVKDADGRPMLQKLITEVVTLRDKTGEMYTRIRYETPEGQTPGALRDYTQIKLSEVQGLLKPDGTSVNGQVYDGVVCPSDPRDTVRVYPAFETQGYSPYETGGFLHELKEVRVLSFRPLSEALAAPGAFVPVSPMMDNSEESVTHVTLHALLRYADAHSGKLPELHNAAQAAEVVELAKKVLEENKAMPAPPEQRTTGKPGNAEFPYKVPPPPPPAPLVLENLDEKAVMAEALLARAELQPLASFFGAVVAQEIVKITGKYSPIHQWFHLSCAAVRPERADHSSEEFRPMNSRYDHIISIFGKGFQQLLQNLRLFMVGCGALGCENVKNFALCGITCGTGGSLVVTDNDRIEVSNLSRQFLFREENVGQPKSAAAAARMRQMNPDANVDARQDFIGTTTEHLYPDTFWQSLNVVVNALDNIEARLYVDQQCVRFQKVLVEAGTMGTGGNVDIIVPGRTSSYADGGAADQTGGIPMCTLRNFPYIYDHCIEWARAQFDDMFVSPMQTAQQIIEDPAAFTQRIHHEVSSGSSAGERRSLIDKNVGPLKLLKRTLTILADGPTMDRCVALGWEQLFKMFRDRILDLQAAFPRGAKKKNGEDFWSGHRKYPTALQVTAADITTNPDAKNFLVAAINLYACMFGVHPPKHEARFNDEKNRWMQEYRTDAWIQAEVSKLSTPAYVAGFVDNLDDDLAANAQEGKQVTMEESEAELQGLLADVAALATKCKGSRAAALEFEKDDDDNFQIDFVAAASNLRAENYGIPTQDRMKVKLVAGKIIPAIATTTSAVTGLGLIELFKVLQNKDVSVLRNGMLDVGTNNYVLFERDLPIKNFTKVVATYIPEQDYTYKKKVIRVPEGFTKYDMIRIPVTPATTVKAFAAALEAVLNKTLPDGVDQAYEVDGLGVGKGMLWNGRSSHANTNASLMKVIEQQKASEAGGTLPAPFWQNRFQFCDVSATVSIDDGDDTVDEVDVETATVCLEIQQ

[3] = biological target: AMP-activated protein kinase, AMPK (Homo sapiens) (UniProt P54646+O43741+P54619+Q9UGJ0+Q9Y478+Q13131+Q9UGI9); assay: AMP-dependent Kinase enzyme assay. An in vitro enzyme assay that detects ADP turnover that is directly proportional to AMPK activity. This uses naive AMPK that is activated during the assay with MK-8722; type: functional; details: 30 µM
[4] = biological target: Sialic acid-binding Ig-like lectin 9 (Homo sapiens) (UniProt Q9Y336); assay: Hs-Siglec9 ALPHAscreen SOP 20170721; details: 10 µM
Trypanosoma cruzi = assay: Trypanosoma cruzi phosphomannomutase and mannose-1-phosphate guanylyltransferase assay; type: functional; details: 10 µM
[5] = biological target: T2, Arginase-2, mitochondrial (Homo sapiens) (UniProt P78540); assay: in vitro enzyme assay to detect the production of urea directly proportional to the activity of Arginase II; type: functional; details: 33.3 µM; note: in the data most compounds retested in dose-response had high values
T2 sequence (whole entry): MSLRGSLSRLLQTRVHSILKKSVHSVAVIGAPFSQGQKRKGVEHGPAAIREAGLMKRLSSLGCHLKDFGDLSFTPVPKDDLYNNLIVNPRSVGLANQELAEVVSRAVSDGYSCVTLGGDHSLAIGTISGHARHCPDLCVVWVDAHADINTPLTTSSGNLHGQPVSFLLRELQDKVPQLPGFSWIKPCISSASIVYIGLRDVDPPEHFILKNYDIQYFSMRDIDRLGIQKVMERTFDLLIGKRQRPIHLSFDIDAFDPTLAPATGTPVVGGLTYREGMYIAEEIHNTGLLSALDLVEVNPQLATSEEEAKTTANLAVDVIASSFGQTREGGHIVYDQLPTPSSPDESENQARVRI

[6] = biological target: T3, Proteasome subunit beta (Trypanosoma cruzi) (UniProt O96673); assay: Trypanosoma cruzi proteasome chymotrypsin-like activity (TcProtChymo) assay.; note: in the data most compounds retested in dose-response had high values; type: functional; details: 9.37 µM
T3 sequence (whole entry): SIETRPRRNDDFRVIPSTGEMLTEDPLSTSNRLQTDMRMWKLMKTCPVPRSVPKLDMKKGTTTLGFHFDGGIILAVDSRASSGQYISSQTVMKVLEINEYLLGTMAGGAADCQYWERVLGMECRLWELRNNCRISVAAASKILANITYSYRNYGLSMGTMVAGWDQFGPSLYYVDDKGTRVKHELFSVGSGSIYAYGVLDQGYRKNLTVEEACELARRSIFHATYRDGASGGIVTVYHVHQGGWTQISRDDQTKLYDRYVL

Homo sapiens = species: Homo sapiens; assay: To identify inhibition of the IFN signalling (Jak-Stat) pathway via expression of an eGFP reporter gene under the control of an IFN-stimulated response element (ISRE) containing MxA promoter.; type: functional; details: 30 µM
[7] = biological target: T4, Tyrosyl-tRNA synthetase, putative (Trypanosoma cruzi (strain CL Brener)) (UniProt Q4DSP6); assay: Trypanosoma cruzi tyrosyl tRNA synthetase (TcYRS) _High Tyrosine SOP; type: functional; details: 30 µM; note: in the data most compounds retested in dose-response had high values
T4 sequence (whole entry): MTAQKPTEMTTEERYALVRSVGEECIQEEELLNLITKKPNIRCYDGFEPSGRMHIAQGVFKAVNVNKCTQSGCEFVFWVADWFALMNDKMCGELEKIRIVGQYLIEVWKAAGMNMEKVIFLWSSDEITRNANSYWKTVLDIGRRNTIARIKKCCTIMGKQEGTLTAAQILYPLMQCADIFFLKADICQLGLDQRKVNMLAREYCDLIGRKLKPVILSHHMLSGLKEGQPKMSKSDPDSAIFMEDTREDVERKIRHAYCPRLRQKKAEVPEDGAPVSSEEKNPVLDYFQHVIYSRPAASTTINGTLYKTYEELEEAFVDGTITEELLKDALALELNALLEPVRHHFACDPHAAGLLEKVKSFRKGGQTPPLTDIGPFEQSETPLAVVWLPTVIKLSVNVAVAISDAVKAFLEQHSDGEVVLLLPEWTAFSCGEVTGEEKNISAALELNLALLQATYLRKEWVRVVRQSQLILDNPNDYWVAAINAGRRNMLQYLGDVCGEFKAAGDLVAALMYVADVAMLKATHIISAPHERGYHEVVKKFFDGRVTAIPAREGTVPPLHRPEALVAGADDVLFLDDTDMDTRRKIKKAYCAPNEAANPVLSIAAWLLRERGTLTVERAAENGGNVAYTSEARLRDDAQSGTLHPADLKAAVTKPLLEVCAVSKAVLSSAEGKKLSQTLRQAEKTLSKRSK

[8] = biological target: T4, Tyrosyl-tRNA synthetase, putative (Trypanosoma cruzi (strain CL Brener)); assay: Trypanosoma cruzi tyrosyl tRNA synthetase (TcYRS) SOP; type: functional; details: 30 µM
[9] = biological target: Chromo domain-containing protein 1 (Saccharomyces cerevisiae (strain ATCC 204508 / S288c) (Baker's yeast)) (UniProt P32657); assay: ScCHD-1 Enzyme Inhibition Assay; type: functional; details: 30 µM; note: in the data most compounds retested in dose-response had high values
Chain of Chromo domain-containing protein 1 (Saccharomyces cerevisiae (strain ATCC 204508 / S288c) (Baker's yeast)) (P32657 whole entry, the tested form may be a part): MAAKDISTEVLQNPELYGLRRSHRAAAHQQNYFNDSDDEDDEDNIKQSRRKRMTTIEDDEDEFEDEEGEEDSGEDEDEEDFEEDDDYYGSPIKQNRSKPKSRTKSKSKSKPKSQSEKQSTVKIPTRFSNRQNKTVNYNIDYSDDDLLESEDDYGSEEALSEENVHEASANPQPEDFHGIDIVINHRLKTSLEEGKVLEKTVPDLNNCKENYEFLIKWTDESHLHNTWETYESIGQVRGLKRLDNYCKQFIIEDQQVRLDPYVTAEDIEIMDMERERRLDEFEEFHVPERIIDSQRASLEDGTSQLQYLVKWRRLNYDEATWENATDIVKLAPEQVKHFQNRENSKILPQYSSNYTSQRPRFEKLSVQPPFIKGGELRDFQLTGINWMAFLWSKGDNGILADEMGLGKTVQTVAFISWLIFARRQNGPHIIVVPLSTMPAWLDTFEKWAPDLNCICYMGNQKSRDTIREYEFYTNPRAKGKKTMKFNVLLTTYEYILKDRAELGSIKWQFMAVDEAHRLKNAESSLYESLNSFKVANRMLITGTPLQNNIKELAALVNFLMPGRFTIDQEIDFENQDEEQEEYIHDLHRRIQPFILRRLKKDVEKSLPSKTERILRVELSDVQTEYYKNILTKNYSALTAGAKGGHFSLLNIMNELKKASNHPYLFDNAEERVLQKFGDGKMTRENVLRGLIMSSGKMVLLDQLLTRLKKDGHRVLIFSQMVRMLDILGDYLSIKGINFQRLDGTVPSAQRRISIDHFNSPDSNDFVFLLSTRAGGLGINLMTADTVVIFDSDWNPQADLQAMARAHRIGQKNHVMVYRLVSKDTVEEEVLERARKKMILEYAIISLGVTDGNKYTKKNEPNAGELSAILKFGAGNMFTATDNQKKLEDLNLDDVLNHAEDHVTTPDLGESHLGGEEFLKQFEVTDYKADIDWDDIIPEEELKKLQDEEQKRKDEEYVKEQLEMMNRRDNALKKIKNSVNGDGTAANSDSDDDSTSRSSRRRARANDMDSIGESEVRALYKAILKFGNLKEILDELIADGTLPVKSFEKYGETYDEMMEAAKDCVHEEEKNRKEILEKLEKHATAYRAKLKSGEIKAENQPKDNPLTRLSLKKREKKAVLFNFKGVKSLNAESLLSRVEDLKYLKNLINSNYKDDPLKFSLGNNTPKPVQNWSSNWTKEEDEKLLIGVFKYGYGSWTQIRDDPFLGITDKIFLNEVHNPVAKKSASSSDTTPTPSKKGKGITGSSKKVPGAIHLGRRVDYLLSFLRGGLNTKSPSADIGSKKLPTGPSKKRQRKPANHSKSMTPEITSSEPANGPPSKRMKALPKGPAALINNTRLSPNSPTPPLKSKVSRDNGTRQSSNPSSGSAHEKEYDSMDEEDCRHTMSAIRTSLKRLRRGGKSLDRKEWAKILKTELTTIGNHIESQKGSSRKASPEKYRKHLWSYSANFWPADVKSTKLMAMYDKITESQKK

Chain of Protein translocase subunit SecA (Escherichia coli (strain K12)) (P10408 whole entry): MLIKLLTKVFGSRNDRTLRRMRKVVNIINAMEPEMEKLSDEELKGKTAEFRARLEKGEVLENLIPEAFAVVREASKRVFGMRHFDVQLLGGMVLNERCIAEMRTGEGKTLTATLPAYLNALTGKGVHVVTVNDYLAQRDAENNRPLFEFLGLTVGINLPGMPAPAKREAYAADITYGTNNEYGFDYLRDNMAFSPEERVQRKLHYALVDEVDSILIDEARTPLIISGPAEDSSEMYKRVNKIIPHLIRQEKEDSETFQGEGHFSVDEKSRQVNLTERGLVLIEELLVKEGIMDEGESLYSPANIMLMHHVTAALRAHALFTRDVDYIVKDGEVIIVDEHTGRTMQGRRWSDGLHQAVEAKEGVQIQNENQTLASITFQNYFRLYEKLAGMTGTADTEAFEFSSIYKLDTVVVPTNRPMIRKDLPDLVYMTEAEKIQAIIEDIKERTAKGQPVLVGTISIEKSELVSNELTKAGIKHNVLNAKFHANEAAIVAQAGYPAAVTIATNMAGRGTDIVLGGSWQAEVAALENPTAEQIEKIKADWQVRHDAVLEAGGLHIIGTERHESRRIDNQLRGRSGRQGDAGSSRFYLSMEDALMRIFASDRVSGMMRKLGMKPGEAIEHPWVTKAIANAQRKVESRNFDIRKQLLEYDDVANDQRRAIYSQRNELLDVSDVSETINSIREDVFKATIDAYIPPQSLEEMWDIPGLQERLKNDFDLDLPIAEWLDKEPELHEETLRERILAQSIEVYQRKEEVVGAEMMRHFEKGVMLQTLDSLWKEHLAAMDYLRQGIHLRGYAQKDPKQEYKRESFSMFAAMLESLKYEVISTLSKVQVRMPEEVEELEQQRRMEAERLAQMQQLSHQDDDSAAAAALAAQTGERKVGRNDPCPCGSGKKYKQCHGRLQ
Chain of Sialic acid-binding Ig-like lectin 9 (Homo sapiens) (Q9Y336 whole entry): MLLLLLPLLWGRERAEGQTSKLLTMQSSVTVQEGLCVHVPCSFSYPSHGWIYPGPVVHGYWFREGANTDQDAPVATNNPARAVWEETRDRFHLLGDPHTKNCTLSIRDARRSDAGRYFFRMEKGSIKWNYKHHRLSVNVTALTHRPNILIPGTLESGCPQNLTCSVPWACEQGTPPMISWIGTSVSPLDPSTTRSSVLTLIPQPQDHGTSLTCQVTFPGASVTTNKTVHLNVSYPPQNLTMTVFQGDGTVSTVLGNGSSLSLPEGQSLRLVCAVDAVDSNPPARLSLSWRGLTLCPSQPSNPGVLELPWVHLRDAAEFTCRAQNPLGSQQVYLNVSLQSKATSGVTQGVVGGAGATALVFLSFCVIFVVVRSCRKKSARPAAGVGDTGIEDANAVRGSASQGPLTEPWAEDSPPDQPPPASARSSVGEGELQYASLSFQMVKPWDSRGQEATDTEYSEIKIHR

SMILES	Percent Effect [1] [%]	Percent Effect [2] [%]	Percent Effect [3] [%]	Percent Effect [4] [%]	Percent Effect (Trypanosoma cruzi) [%]	Percent Effect [5] [%]	Percent Effect [6] [%]	Percent Effect (Homo sapiens) [%]	Percent Effect [7] [%]	Percent Effect [8] [%]	Percent Effect [9] [%]
CC(C)OCCCNC(=O)CN1CCC(N2CCN(C)C2=O)CC1	-4.79	-12.7	-9.11	10.6	4.82	-1.9	7.45	-2.11	-0.493	8.86	-6.17
O=C(c1cnn2c1OCCC2)N1CCN(C/C=C/c2ccccc2)CC1	-2.24	7.79	3.47	6.1	-1.28	-5.81	8.88	10.8	5.29	16.7	-8.13
CCN(CC)S(=O)(=O)N1CCCC(c2ccc(C(=O)O)cc2)C1 (stereo unspecified)	-1.63	-2.7	0.184	8.84	-4.44	-4.76	0.69	-0.683	2.65	0	-0.737
CS(=O)(=O)NCc1cn2c(n1)CN(C(=O)c1ccc[nH]1)CC2	-5.06	10.7	14.2	2.3	-1.97	0.233	5.2	2.29	7.45	14.1	-4.02
CCOCC1CN(S(C)(=O)=O)Cc2cnn(C)c21 (stereo unspecified)	-0.898	16	-7.73	10.1	5.79	-43.9	10.8	-2.61	4.17	12.5	-7.93
Cc1ccccc1C(=O)CN1C(=O)c2ccccc2CS1(=O)=O	-2.33	-10.8	2.31	-3.21	-5.41	-2.86	12.8	18.7	-25.9	-31.7	14.8
Cc1ccc(C(=O)NCCCN2CCOCC2)c(Cl)c1	-2.82	2.6	2.57	5.34	6.79	-2.76	4.33	18.2	3.23	11.1	108
CN(C(=O)c1cccc(C(=O)NCC(F)(F)F)c1)c1ccccc1	-6.02	-2.6	-0.584	2.53	-5.8	-6.9	9.82	7.29	-1.07	-8.64	0.0055
CC(NC(=O)c1cc(-c2cccc(Cl)c2)no1)C(=O)N1CCCC1 (stereo unspecified)	-2.69	0	16.6	-3.21	-5.16	-2.37	7.19	-1.32	2.13	0	-4.18
COc1cc(CNC(=O)NCCCF)cc(Br)c1OC	-5.95	-2.67	3.23	-1.26	-2.24	0	-0.174	25.5	1.64	1.24	1.39
O=C(Nc1cccnc1)N1CCC(n2ccc(C(F)(F)F)n2)CC1	-7.93	8.22	-4.95	13	3.72	-0.909	10.5	2.75	1.07	10	-5.84
